# In the library only some 2.8% were active in any assay of this set; here they are far more common.
# Beta2AR agonist: activates human beta-2 adrenergic receptor causing internalization. Am2.2-beta2AR cells, FAP receptor internalization, flow cytometry. AID 504454. 0.43% of 340,000 active. response, % (no concentration beside the values). P07550;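 active = response above a set limit, near 3 SD of response in nonfluorescent compounds, cut at about 42% in these data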
# Target sequence (P07550 whole entry, looked up): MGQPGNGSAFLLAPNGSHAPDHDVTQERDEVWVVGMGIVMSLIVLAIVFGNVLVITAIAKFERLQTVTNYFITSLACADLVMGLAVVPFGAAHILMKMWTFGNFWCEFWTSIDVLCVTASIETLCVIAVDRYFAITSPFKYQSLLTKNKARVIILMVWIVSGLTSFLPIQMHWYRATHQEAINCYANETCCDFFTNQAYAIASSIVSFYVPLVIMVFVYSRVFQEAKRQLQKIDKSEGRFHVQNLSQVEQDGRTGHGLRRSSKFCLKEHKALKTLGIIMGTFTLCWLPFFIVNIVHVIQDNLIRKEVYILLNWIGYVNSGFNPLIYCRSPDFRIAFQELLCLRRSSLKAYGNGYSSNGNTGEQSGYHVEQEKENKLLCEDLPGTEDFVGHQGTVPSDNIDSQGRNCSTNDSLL
# KKLEB tox: reduces viability of KKLEB cystic fibrosis airway cells; KKLEB CF airway cells viability, ATPlite luminescence, overnight; hits give low values; cells stimulated with P. aeruginosa culture filtrate; activity change (cytotoxicity), % at 5 µM; 0.36% of 360,000 active;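 active = corrected activity change at or below -50% at 5 µM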
# TRPM1 prom inh: inhibitors of MITF-driven TRPM1 promoter in melanoma cells; SK-MEL-5 TRPM1 promoter luciferase, 24 h; inhibition, % at 12.5 µM; 0.83% of 330,000 active;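 active = mean inhibition across replicates of 60% or more, whatever share of single replicates reaches that level; inconclusive = some that reach 60%, reason not given; inactive = mean inhibition across replicates below 60%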
# CF NFkB inh: cystic fibrosis NF-kB activation inhibition. KKLEB NF-kB-GFP reporter, PAF-induced, GFP fluorescence overnight. inhibition, % at 5 µM. 0.86% of 360,000 active;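 active = at least 50% inhibition at 5 µM, scaled per plate between neutral and stimulator controls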;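 also: PAF is a Pseudomonas aeruginosa culture filtrate used as stimulus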
# HIF-2a block: inhibitors of HIF-2a; AID 624352; 786-0 RCC cells HIF-2a reporter, luciferase luminescence, overnight; 0.72% of 360,000 active; inhibition, % at 18.8 µM;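 active = inhibition of the luminescence signal of 40% or more relative to plate controls, in a single-dose primary screen at 18.75 µM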
# Peg3 prom inh: inhibitors of Peg3 promoter; HeLa PEG-Prom luciferase reporter, luminescence, overnight; inhibition, % at 20 µM; 1.7% of 360,000 active;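 active = inhibition of at least 50% at 20 µM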
# A number is an active result; – = inactive; ? = inconclusive; · = no result shown; ! = a repeat was not active.
SMILES,Beta2AR agonist,KKLEB tox,TRPM1 prom inh,CF NFkB inh,HIF-2a block,Peg3 prom inh
Cc1ccc(-c2cnc(C(O)c3ccc(Cl)c(Cl)c3)[nH]2)cc1 (stereo unspecified),·,–,·,–,–,–
O=C(N/N=C/c1cccs1)c1ccccn1,–,–,–,–,–,–
CCOC(=O)/C=C/C(=O)OCC(=O)Nc1cccc(Br)c1,43,–,–,–,–,–
CCOC(=O)c1c(CSc2nc(C)cc(C)c2C#N)n(C)c2cc(Br)c(OC(C)=O)cc12,–,-55,–,–,–,–
CCOc1ccccc1Nc1nnc(SCc2nnc(-c3cc(OC)c(OC)c(OC)c3)o2)s1,–,–,–,–,–,65
COC(=O)/C=C\C(C#N)(C#N)N=Cc1ccc(OC)cc1,47.1,–,–,–,–,104.9
CCC(CO)Oc1cc(NCc2ccncc2)c2ncn(C(C)C)c2c1 (stereo unspecified),–,–,–,–,–,–
COc1cc(/C=C2\SC(N)=NC2=O)cc(Cl)c1O,–,–,–,–,–,–
CCCCCc1ccc(-c2ccc(/C=C/C(=O)O)cc2)nc1,–,–,–,–,74,–
O=C1NC(Cc2ccccc2)c2nc3ccc(F)cc3c(=O)n2-c2ncccc21 (stereo unspecified),·,–,·,–,–,–
O=c1c2ccccc2sc2c(CO)ccc(NCCN3CCCCC3)c12,–,–,–,–,55,88
CCSc1ncc(Cl)c(C(=O)Nc2ccccc2)n1,–,–,–,–,–,–
C=C(C)C(=O)Nc1ccc2nn(-c3ccccc3O)nc2c1,·,–,·,–,–,–
Cc1nc(Nc2ccc3c(c2)OCCO3)c2oc3ccccc3c2n1,–,–,–,–,–,–
O=C(Cc1ccccc1Cl)Nc1cccc(S(=O)(=O)N2CCCCCC2)c1,–,–,–,–,–,–
CCOc1ccc(/C=C/C(O)=C2/C(=O)N(C)C3(C)CC2c2ccccc2O3)cc1OC (stereo unspecified),–,–,–,–,61.7,–
N#Cc1ccccc1NC(=O)C1SC(=Nc2ccccc2)C(C(=O)Nc2ccc(Cl)cc2)=C1N (stereo unspecified),–,–,72.2,–,–,–
COc1ccc(CCN(C)C(=O)c2cc(-c3ccccc3)nc3ccc(C)cc23)cc1OC,–,–,–,–,–,–
CCN(CC)C(=S)SSC(=S)N(CC)CC,–,–,–,–,–,68.0
CCc1nc2ccc(C(=O)NCCOc3ccc(OC)cc3)cn2c1N(C)C(=O)C1CCCCC1,·,–,·,–,–,–
Cn1cc(/C=C2/SC(=O)N(CC(=O)Nc3ccc4c(c3)OCO4)C2=O)c2ccccc21,–,-66,–,58,–,–
CC(C)(C)c1ccc(C(=O)NC(=S)NNC(=O)c2cccs2)cc1,–,–,–,57.9,–,–
Cc1ccc2c(CN3CCC(C)CC3)cc(=O)oc2c1C,–,–,–,–,–,–
O=C(NCc1ccccc1OC(F)(F)F)C1CCC(=O)N(CCCN2CCOCC2)C1 (stereo unspecified),·,–,·,–,–,–
CN(CC(O)COc1ccc(OCC(O)CN(C)C2CCCCC2)cc1)C1CCCCC1 (stereo unspecified),–,–,–,–,–,83
SMILES,Beta2AR agonist,KKLEB tox,TRPM1 prom inh,CF NFkB inh,HIF-2a block,Peg3 prom inh
CN1CCC(N(C)S(=O)(=O)c2ccc(NC(=O)COc3cccc(Cl)c3)cc2)CC1,–,–,–,–,–,–
O=C(CSCC(=O)Nc1ccccc1)N/N=C/c1c(O)ccc2ccccc12,–,–,69,–,–,52
O=C1c2ccc3c4c(ccc(c24)C(=O)N1c1cccc(O)c1)C(=O)N(c1cccc(O)c1)C3=O,–,–,100,51,–,–
COc1ccc(OC)c(-c2cc(C(=O)N/N=C/c3ccc(F)cc3)c3ccccc3n2)c1,–,–,·,–,–,–
COc1ccc(N2CCN(Cc3cc(=O)oc4cc(-c5ccccc5)c(O)cc34)CC2)cc1,–,–,–,–,–,70
CN(C)c1ccc(C2/C(=C(/O)c3ccc(Br)cc3)C(=O)C(=O)N2C)cc1 (stereo unspecified),–,–,–,–,49,–
Cc1ccc(-c2nn(-c3ccccc3)cc2C2CC(c3cccs3)=NN2C(=O)CCCC(=O)O)cc1 (stereo unspecified),69.1,–,–,–,–,–
NC(N)=Nc1nc(-c2ccccc2)c2ccccc2n1,–,–,–,–,–,57
O=C(c1ccc(Br)cc1)N1CCN(c2ccccn2)CC1,·,–,·,–,–,–
Cc1ccccc1CN1C(=O)c2ccccc2C1c1nnnn1-c1ccc2c(c1)OCCO2 (stereo unspecified),·,·,·,·,–,·
COc1ccc(Cl)cc1N1CCN(CCNC(=O)Nc2ccccc2C)CC1,–,–,–,–,–,51
O=Nc1ccc(O)c2ncccc12,–,-51,–,72,–,76
CCOC(=O)c1c(Nc2ccc(Cl)cc2)sc(/C=C2\C=Nc3ccccc32)c1O,–,-51.1!,–,–,–,–
O=S(=O)(CC(CN1CCOCC1)N1CCOCC1)c1ccccc1 (stereo unspecified),–,–,–,–,–,–
O=C(Nc1ccc(N2CCOCC2)c(Cl)c1)c1c(F)c(F)c(F)c(F)c1F,–,–,–,–,–,52
CC1=NC(=O)C(N=Nc2cccc(C(=O)O)c2)N1c1ccccc1 (stereo unspecified),–,–,81,–,54,–
CC(C)NC(=O)NC(=O)COC(=O)CCCSc1nc2ccccc2s1,–,–,–,–,–,–
Cc1ccc2occ(/C=N/NC(N)=S)c(=O)c2c1,–,–,–,–,–,–
COc1cccc(-c2sc3ccccc3c2-c2ccc(OCCN3CCCCC3)cc2)c1,–,–,–,–,–,84
CCCCCCCCOC(=O)c1c(CSC(=N)N)n(C)c2cc(Br)c(OC(C)=O)cc12,–,–,·,–,–,98
O=C1C(=Cc2ccc(Cl)cc2)CCc2ccccc21,·,–,·,–,–,–
CCc1ccc2c(c1)C1(NN=C(c3ccc(C)cc3)S1)C(=O)N2 (stereo unspecified),–,–,–,–,89,–
Cc1cccc(C(=O)N2CCC[C@H]2C(=O)N2CCC[C@H]2C(=O)NCc2ccncc2)c1,·,·,·,·,–,·
COC(=O)c1ccccc1NC(=O)c1cn(-c2ccc(C)c(C)c2)c(=O)c2ccccc12,–,–,–,–,–,52
Cc1ccc(-c2nnn3c2nc(Cl)c2ccccc23)cc1,–,–,–,–,–,–
CCCCCCCCn1c2c(c(=N)c3ccccc31)CCC2,–,–,89.9,–,–,86.4

# Bioassay records as filed in PubChem.
